Results filed as inconclusive are left out. Calls of active or inactive are those of the source. Unless noted, calls follow the shape of the dose curve; as a rule, active = well fitted curve in the direction sought with a large enough effect; inconclusive = small, poorly fitted or top-dose-only effect, or another doubt; inactive = no such curve, though single readings can be large; an effect the other way counts as inactive or inconclusive.

Data on five molecules can be found in PubChem BioAssay (NCATS).

Experiment [1] has as its target Lysosomal acid glucosylceramidase (Homo sapiens) (UniProt P04062). The experiment is described as follows: Glucocerebrosidase-p2 (AID 348; in the data active = potency below about 10 µM; also: potency is read from the fitted curve at half-maximal effect). The note with it: purified GBA, blue fluorogenic substrate, 40 min. Put shortly: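 Normal human glucocerebrosidase (0.2 nM) with blue fluorogenic substrate (80 uM final) in citrate/phosphate pH 5.9 with 10mM sodium taurocholate, 0.01% tween-20; 40 min RT, NaOH/glycine stop; fluorescence Ex 365/Em 440; AC50 from a titration from 0.6 nM upwards.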

Experiment [2] is described as follows: AP1 Signaling Pathway (AID 357; active = well fitted curve in either direction with a large enough effect, not every such curve was filed as active; also: % is scaled to controls: 0 for no effect and ±100 for the full control effect). The note with it: ME-180 AP-1-bla reporter, EGF-induced, beta-lactamase ratio, 5 h; at 7.69 µM (top of the series) unless noted. Summed up: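 In this screen, ME-180 cells in Opti-MEM with 0.5% dialyzed FBS received EC50 EGF and compound titrations for 5 h. AP-1 reporter beta-lactamase was detected via CCF4 ratio, giving AC50 for positive and negative modulators.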

Experiment [3] has as its target Cytochrome P450 1A2 (Homo sapiens) (UniProt P05177). Kind of experiment: p450-cyp1a2 (AID 410; calls by dose curve; also: potency is read from the fitted curve at half-maximal effect). The following applies: recombinant CYP1A2, luciferin-ME demethylation, luminescence; series mostly up to 57 µM. Summed up:
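20nM CYP1A2, 100uM Luciferin-ME (=Km), 100mM KPO4; cpd 10 min RT; +NADPH regen, 60 min RT; stop/detect 20 min; luminescence. Normalized to furafylline 57 uM = full inhibition.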

The nature of experiment [4]: NFAT Signaling Pathway (AID 444; active = well fitted curve in either direction with a large enough effect, not every such curve was filed as active;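 also: carbachol stimulus at about its EC50 of 1 µM final; % is scaled to controls: 0 for no effect and ±100 for the full control effect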). The note with it: Jurkat NFAT-bla M1, carbachol, beta-lactamase ratio, 5 h; at 7.69 µM (top of the series) unless noted. Put shortly:
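Jurkat cells carrying an NFAT-driven β-lactamase reporter and co-transfected muscarinic M1 receptor were treated with compound plus carbachol (1 uM final, an EC50 level) for 5 h at 37 °C. CCF4 loading followed for 1 h at RT; 460/530 nm ratio gave %activity.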

A short description of experiment [5]: Stat Signaling Pathway (AID 446; active = well fitted curve in either direction with a large enough effect, not every such curve was filed as active;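 also: ME-180 cervical cancer cells given 40 pM IL-6 alongside compound; SIE-controlled beta-lactamase reporter measured as 460/530 nm FRET emission ratio; % is scaled to controls: 0 for no effect and ±100 for the full control effect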). The following applies: ME-180 (cervical carcinoma) SIE beta-lactamase reporter, IL-6 stimulated, 5 h; at 7.69 µM (top of the series) unless noted. Put shortly: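 FRET read-out (405 nm excitation, 460/530 nm emission) of a beta-lactamase reporter under a STAT-inducible element in ME-180 cervical carcinoma cells. Cells with compound receive 40 pM IL-6 for 5 h. Values are normalised to AC90 stimulation and AC90 JAK-inhibitor controls.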

In experiment [6] the target is Glucocorticoid receptor (Homo sapiens) (UniProt P04150). The experiment is described as follows: GR-GFP Redistribution (AID 450;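 active = compounds whose dose series gives a full or clear partial fitted curve of increased nuclear translocation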; also: potency is read from the fitted curve at half-maximal effect). The following applies: U2OS GR-GFP nuclear translocation, laser cytometry, 2 h.
Sequence of Glucocorticoid receptor (Homo sapiens) (P04150 whole entry, looked up, the tested form may be a part): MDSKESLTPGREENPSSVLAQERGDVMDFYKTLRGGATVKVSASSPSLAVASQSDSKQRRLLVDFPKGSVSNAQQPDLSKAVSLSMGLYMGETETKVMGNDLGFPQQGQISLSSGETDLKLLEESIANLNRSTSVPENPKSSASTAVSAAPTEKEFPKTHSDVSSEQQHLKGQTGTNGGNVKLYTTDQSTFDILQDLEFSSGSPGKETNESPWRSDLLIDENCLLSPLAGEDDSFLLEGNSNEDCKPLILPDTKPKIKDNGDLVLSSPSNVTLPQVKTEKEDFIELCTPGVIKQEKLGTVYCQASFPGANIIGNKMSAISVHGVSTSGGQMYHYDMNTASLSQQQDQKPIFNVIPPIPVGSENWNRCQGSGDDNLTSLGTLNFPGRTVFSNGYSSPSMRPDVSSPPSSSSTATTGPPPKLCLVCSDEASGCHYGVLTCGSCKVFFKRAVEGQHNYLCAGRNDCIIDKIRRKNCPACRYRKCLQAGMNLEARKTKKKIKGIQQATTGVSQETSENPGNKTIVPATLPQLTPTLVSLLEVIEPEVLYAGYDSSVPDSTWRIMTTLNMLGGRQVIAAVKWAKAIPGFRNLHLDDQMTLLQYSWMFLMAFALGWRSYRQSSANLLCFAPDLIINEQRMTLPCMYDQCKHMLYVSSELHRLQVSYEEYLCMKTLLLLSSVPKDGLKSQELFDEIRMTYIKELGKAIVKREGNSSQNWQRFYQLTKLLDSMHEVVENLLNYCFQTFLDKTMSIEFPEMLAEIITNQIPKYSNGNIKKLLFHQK
Experiment [7] has the same target. Kind of experiment: GR-EFC Redistribution (AID 451; calls by dose curve; also: potency is read from the fitted curve at half-maximal effect). The following applies: CHO-K1 GR-EFC translocation, beta-gal luminescence, 2 h. Summed up: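 CHO-K1 cells stably expressing nuclear-localized β-gal enzyme acceptor and GR fused C-terminally to the enzyme donor fragment; ligand-driven nuclear translocation restores β-gal by complementation. Compounds titrated up to 46 uM final, 2 h at 37 °C; luminescence read.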

Experiment [8] deals with Mitogen-activated protein kinase 10 (Mus musculus) (UniProt Q61831). Kind of experiment: JNK3 AlphaScreen Assay (AID 530; active = well fitted curve in either direction with a large enough effect, not every such curve was filed as active;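 also: kinase came from lysate of stimulated human HepG2 cells; % is scaled to controls: 0 for no effect and ±100 for the full control effect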). The following applies: JNK3 lysate, c-Jun phosphorylation; series mostly up to 57.1 µM. Summed up: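 Biotinylated GST-cJun(1-79) served as substrate for JNK3 in HepG2 lysates stimulated with IL-1beta and TNF-alpha. ATP was 10 uM final, pH 7.6. Ser73 phosphorylation was quantified by AlphaScreen (680 nm excitation).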
Background: In Alpha technology, singlet oxygen from a donor bead excites a nearby acceptor bead.

Experiment [9] has as its target Cytochrome P450 3A4 (Homo sapiens) (UniProt P08684). Kind of experiment: qHTS Assay for Activators of Cytochrome P450 3A4 (AID 885). Also: nearly all actives have a fitted effect of over 65% in size. The following applies: recombinant CYP3A4, Luciferin-PPXE luminescence, 60 min; series mostly up to 57.1 µM. Put shortly: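 Luminescent readout of luciferin formed from 25 uM Luciferin-PPXE (KM level) by 20 nM CYP3A4 in 200 mM KPO4, with 60 min NADPH-driven reaction at room temperature after 10 min compound exposure. Ketoconazole (57 uM) defined 100% inhibition.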
On the technique in general: Quantitative high-throughput screening tests each substance at several concentrations.

Experiment [10] can be described thus: qHTS Assay for Lipid Storage Modulators (AID 1519; calls by dose curve). The following applies: Drosophila S3 cells, BODIPY lipid droplet/cell ratio, laser cytometry, cells loaded with oleic acid; for activity change, negative = inhibition: at 57.5 µM (top of the series). Put shortly:
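Cells seeded at 5,000 per well were treated with compounds over a concentration series and loaded with oleic acid (400 uM, as added). Lipid droplet fluorescence (488 nm excitation, 500-530 nm channel) was read by laser-scanning cytometry and normalized to 20 uM Triacsin C.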

In experiment [11] the target is Dual specificity protein kinase CLK4 (Homo sapiens) (UniProt Q9HAZ1). Kind of experiment: qHTS Assay for Inhibitors of CDC-like Kinase 4 (ADP-Glo Assay) (AID 1771). Also: nearly all actives have a fitted effect of over 70% in size. Also: potency is read from the fitted curve at half-maximal effect. The note with it: recombinant CLK4, ADP-Glo luminescence; series mostly up to 80 µM. Summed up: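 25 nM Clk4, 100 uM RS peptide, 1 uM ATP (final); 2 mM MgCl2, 0.5 mM EGTA, 2.5 mM DTT, 0.01% Triton X-100; 1 hr RT. ADP-Glo readout: ATP depletion 45 min, conversion/luciferase 30 min, luminescence.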
Sequence of Dual specificity protein kinase CLK4 (Homo sapiens) (Q9HAZ1 whole entry, looked up): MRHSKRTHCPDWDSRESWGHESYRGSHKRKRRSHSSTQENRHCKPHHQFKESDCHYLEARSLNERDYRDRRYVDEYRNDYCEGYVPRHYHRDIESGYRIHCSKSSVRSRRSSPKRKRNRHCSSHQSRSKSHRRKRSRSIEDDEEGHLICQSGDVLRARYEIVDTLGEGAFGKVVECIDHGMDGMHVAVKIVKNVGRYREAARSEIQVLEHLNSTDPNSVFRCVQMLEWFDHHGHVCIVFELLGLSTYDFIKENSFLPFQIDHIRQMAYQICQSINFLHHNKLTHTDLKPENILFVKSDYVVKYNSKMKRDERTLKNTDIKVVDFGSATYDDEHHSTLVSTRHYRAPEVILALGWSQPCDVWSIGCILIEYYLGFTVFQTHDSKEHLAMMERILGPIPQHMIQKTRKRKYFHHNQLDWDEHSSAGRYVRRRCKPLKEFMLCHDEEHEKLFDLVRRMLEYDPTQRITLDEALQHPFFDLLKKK

Experiment [12] is described as follows: Primary qHTS for small molecule stabilizers of the endoplasmic reticulum resident proteome: Secreted ER Calcium Modulated Protein (SERCaMP) assay (AID 1508630). Also: % is scaled to controls: 0 for no effect and ±100 for the full control effect. The following applies: SH-SY5Y GLuc-SERCaMP (Gaussia luciferase released on ER calcium loss) secretion, thapsigargin, luminescence; series mostly up to 38.4 µM. Summed up:
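The SH-SY5Y reporter protocol was run at 3 concentrations up to 38.3 uM (primary) or 11 concentrations (follow-up): 16 h compound, 100 nM thapsigargin for 4 h, then extracellular luciferase luminescence.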

Experiment [13] addresses Rap guanine nucleotide exchange factor 3 (Homo sapiens) (UniProt O95398). Kind of experiment: Confirmatory qHTS for antagonist of cAMP-regulated guanine nucleotide exchange factor 3 (EPAC1) (AID 1645880).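 Also: plate controls were DMSO only for no effect and full effect of the ATA control for full effect; nearly all actives have a fitted effect of over 55% in size.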 The following applies: EPAC1 Rap1B-BODIPY-GDP exchange, fluorescence; series mostly up to 115 µM. Summed up:
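Released BODIPY-GDP fluoresces less than Rap1-bound BODIPY-GDP; the signal is followed at 480/540 nm at 5-min intervals over 30 min, after 5 min at room temperature. Reactions contain 100 nM EPAC1, 250 nM RAP1B-BODIPY-GDP and 50 uM GDP; results are normalized to ATA and DMSO.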

Experiment [14] has as its target Rap guanine nucleotide exchange factor 4 (Homo sapiens) (UniProt Q8WZA2). Kind of experiment: Confirmatory qHTS for antagonist of cAMP-regulated guanine nucleotide exchange factor 4 (EPAC2) (AID 1645885). Also: % is scaled to controls: 0 for no effect and ±100 for the full control effect; nearly all actives have a fitted effect of over 25% in size. The note with it: EPAC2 Rap1B-BODIPY-GDP exchange fluorescence, biochemical; series mostly up to 114 µM.
Experiment [15] addresses 3',5'-cyclic-AMP phosphodiesterase 4B (Homo sapiens) (UniProt Q07343). The experiment is described as follows: qHTS Assay for Inhibitors of PDE-IV (AID 607; active = well fitted activation curve with a large enough effect in the main read-out, with a control signal flat, not every such curve was filed as active; also: % of control where 0% means no effect). The note with it: HEK293 ACTOne CNG channel cells, membrane potential fluorescence; series mostly up to 22.9 µM. Put shortly: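 Cell-based read-out of cAMP via a modified cyclic nucleotide-gated channel and membrane potential dye (535/590 nm) in HEK293 cells expressing PDE4 endogenously. Compounds tested up to 22.9 uM final; 100 uM RO 20-1724 reference.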

For experiment [16], the target named is Dual specificity protein kinase CLK4 (Homo sapiens) (UniProt Q9HAZ1). Kind of experiment: qHTS Assay for Inhibitors of CDC-like Kinase 4 (Kinase-Glo Assay) (AID 1770). Also: % is scaled to controls: 0 for no effect and ±100 for the full control effect; nearly all actives have a fitted effect of over 65% in size. The note with it: recombinant Clk4, Kinase-Glo ATP depletion luminescence; series mostly up to 66.7 µM. Summed up: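 Clk4 25 nM, RS peptide 100 uM, ATP 1 uM, pH 7.5 Tris, 10 mM MgCl2, 2.5 mM DTT; 4.5 h RT; ATP depletion read by Kinase-Glo luminescence.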

Experiment [17] has the same target. The experiment is described as follows: qHTS Assay for Inhibitors of CDC-like Kinase 4 (ADP-FP Assay) (AID 1795).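 Also: recombinant human CLK4 phosphorylating RS repeat peptide at 1 µM ATP; % is scaled to controls: 0 for no effect and ±100 for the full control effect; nearly all actives have a fitted effect of over 60% in size.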 The following applies: Transcreener ADP fluorescence polarization; series mostly up to 50 µM. Put shortly:
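Kinase activity was followed as ADP output, converted from fluorescence polarization with a calibration curve. Reactions ran one hour at low ATP (1 uM) with RS peptide substrate.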

Experiment [18] has as its target Ubiquitin carboxyl-terminal hydrolase 1 (Homo sapiens) (UniProt O94782). Kind of experiment: Inhibitors of USP1/UAF1: Pilot qHTS (AID 504865).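 Also: rhodamine fluorescence freed from ubiquitin-rhodamine substrate followed over time; top concentration of the series differs between compounds; % is scaled to controls: 0 for no effect and ±100 for the full control effect; nearly all actives have a fitted effect of over 35% in size.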 The following applies: purified USP1/UAF1, Ub-rhodamine cleavage fluorescence; series mostly up to 54.9 µM. Summed up:
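Enzyme-free wells gave the negative control, while test wells held 1nM USP1/UAF1 preincubated with compound for 15 min at room temperature. Ub-Rho at 150nM final started the reaction, and fluorescence at 480/540 nm was recorded kinetically.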

Where [19] appears, read: measured here: cell count channel max response.
Setting [20] is: measured here: lipid channel max response.

Sequence of Cytochrome P450 1A2 (Homo sapiens) (P05177 whole entry, looked up): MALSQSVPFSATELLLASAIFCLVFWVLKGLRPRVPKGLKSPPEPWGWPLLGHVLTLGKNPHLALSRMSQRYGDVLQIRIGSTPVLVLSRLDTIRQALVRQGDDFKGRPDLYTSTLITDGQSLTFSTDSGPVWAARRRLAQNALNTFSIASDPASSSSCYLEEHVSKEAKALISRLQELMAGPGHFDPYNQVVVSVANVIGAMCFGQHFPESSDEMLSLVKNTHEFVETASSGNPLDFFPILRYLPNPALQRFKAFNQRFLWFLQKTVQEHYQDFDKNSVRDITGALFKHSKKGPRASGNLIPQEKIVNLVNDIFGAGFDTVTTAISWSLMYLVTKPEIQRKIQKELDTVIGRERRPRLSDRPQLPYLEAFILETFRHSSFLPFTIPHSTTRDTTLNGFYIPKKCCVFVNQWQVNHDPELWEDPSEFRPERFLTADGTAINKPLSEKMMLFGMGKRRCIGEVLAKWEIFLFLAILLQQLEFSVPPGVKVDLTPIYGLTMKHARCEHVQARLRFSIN
Sequence of Lysosomal acid glucosylceramidase (Homo sapiens) (P04062 whole entry, looked up): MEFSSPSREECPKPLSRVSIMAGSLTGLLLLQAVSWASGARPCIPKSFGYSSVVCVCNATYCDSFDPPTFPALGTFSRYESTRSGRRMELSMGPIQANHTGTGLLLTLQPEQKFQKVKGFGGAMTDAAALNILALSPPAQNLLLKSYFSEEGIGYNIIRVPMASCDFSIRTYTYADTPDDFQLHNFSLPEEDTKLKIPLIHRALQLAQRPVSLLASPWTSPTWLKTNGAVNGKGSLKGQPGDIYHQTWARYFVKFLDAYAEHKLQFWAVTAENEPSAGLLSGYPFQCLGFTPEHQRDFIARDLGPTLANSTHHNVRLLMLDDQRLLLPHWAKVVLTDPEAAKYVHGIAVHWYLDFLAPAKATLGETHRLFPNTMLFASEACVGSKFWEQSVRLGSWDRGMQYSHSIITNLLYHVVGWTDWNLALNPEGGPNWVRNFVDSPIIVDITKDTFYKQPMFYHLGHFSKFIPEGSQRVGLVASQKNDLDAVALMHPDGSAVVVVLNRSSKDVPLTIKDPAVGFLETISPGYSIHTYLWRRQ
Sequence of Ubiquitin carboxyl-terminal hydrolase 1 (Homo sapiens) (O94782 whole entry, looked up): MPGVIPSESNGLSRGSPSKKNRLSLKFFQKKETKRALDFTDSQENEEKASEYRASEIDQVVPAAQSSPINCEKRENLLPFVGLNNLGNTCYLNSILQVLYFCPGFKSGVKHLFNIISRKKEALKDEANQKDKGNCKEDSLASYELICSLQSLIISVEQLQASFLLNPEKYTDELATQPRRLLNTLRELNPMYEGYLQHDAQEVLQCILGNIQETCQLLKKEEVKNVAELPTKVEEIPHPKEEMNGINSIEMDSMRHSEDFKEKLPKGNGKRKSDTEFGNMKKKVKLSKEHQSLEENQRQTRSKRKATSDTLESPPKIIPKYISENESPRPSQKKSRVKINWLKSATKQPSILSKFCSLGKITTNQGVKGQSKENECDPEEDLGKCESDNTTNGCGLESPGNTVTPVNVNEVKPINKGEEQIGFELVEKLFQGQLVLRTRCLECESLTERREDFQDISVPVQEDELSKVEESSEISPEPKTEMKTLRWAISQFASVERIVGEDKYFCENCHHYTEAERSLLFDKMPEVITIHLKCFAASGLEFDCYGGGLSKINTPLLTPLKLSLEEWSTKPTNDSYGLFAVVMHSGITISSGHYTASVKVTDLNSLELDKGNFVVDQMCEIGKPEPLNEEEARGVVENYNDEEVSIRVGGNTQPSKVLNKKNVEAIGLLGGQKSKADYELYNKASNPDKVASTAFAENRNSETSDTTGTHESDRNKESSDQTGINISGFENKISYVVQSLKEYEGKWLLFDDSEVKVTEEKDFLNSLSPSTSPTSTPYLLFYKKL
Sequence of 3',5'-cyclic-AMP phosphodiesterase 4B (Homo sapiens) (Q07343 whole entry, looked up): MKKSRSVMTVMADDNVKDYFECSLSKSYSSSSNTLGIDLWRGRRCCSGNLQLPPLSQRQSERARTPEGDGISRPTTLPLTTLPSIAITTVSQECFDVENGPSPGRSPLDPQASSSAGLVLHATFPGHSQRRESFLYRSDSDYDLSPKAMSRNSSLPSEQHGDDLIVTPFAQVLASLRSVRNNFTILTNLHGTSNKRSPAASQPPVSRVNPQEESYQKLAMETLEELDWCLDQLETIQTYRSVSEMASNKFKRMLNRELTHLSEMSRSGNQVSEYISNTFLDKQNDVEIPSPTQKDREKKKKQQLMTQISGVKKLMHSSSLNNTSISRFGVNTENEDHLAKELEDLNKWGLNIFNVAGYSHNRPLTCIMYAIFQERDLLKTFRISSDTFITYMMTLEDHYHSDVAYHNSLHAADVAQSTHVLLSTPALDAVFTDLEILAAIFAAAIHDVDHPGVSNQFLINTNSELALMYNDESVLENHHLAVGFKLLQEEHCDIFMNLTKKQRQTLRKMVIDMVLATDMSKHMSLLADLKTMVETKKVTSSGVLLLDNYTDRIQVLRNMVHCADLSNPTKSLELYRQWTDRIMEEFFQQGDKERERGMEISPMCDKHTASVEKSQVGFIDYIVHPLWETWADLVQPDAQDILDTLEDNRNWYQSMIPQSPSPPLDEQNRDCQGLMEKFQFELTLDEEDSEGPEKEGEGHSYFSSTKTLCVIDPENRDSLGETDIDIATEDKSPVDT
Sequence of Rap guanine nucleotide exchange factor 3 (Homo sapiens) (O95398 whole entry, looked up): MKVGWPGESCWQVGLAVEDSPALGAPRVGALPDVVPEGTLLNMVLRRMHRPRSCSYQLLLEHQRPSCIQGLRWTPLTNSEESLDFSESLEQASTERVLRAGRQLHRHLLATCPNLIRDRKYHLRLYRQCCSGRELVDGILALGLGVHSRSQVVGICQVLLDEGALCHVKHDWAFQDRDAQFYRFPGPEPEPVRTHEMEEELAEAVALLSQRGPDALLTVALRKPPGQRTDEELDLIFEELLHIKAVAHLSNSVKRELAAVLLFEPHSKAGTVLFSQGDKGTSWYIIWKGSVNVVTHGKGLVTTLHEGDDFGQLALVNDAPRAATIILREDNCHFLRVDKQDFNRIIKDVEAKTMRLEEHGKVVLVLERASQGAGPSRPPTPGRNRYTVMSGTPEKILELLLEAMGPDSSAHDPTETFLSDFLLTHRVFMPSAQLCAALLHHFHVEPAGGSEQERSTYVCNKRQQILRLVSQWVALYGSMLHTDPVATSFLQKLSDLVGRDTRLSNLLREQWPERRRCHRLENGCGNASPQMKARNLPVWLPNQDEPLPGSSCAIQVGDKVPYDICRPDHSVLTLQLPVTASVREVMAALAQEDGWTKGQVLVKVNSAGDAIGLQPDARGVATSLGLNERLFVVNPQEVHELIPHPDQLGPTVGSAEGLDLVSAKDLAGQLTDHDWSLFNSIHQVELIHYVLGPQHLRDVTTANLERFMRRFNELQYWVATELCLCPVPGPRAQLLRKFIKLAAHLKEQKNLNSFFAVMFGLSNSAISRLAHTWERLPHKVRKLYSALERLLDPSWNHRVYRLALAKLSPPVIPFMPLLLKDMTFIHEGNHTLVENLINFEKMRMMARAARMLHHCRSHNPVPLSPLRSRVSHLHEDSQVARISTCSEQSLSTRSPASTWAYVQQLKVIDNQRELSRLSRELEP

On to `COc1ccccc1-c1cc(NCc2cccc(C)c2)ncn1`, for which the Potency in [1] was > 11.4 µM (inactive); in [3], 1.58 µM (active); in experiment [6], > 46 µM (inactive); in [7], > 46 µM (inactive); in [11], 35.5 µM (active). Also, the activity change, negative = inhibition in [2] is -9.64% (inactive); in [4], 1.95% (inactive); in [10], -23.2% (inactive). Besides, in experiment [5], the activity, negative = inhibition was -2.82% (inactive). Moreover, the call in [8] was inactive. Besides, the Potency entry in experiment [9], in experiment [12], in [13] and in [14] was “inactive” in each case. The max response in experiment [10] (setting [19]) was 4.86%; in experiment [10] (setting [20]), -16.7%.
Take `COCCn1c(=O)c(C)nc2cnc(N3CCN(C)CC3)nc21`: the Potency in [1] was > 11.4 µM (inactive); in [3], 15.8 µM (active); in experiment [6] it was > 9.22 µM (inactive); in [7] it was > 46 µM (inactive). Moreover, the activity change, negative = inhibition in [2] is -5.64% (inactive); in [4], 4.52% (inactive); in [10], 2.08% (inactive). Further, in experiment [5], the activity, negative = inhibition is -3.76% (inactive). The molecule was classed as inactive in experiment [8]. The Potency entry in [15], in experiment [16], in experiment [11], in [17], in experiment [18] and in experiment [12] was “inactive” throughout. Also, the max response in experiment [10] (setting [19]) was 3.08%; in experiment [10] (setting [20]), 2.85%.
With `CN1CCN(c2ncc3nc(-c4cc(F)cc(F)c4)c(=O)n(C)c3n2)CC1`, the Potency is > 11.4 µM (inactive) in experiment [1], 5.01 µM (active) in experiment [3], > 9.22 µM (inactive) in experiment [6] and > 46 µM (inactive) in [7]. Also, the activity change, negative = inhibition in experiment [2] is 11.2% (inactive); in [4] it was 5.17% (inactive); in [10] it was 4.65% (inactive). In experiment [5], the activity, negative = inhibition is 12.7% (inactive). Also, the molecule was called inactive in experiment [8]. Further, the Potency entry in experiment [15], in experiment [16], in [11], in [17], in [18] and in experiment [12] was “inactive” in each case. The max response was determined as 14.2% in [10] (setting [19]) and 19.8% in experiment [10] (setting [20]).
On to `CC(=O)NCCNc1cc(-c2ccccc2CN(C)C)ncn1`, for which the Potency was > 11.4 µM (inactive) in experiment [1], > 46 µM (inactive) in experiment [6] and > 46 µM (inactive) in experiment [7]. Further, the activity change, negative = inhibition in experiment [2] was 3.33% (inactive); in experiment [4] it was -5.44% (inactive); in [10] it was -0.819% (inactive). For the same molecule, the Potency result in experiment [3], in [15], in experiment [16], in experiment [11], in experiment [17] and in experiment [18] was “inactive” each time. The Potency entry in [12] is “inactive”. Moreover, in experiment [5], the activity, negative = inhibition is 2.18% (inactive). For the same molecule, in experiment [8], the result was inactive. Besides, the values for the max response in experiment [10] (setting [19]) and in [10] (setting [20]) were 11.1% and 8.32%, respectively.
Turning to `O=c1c(-c2ccccc2)nc2cnc(N3CCOCC3)nc2n1C1CC1`, the Potency was > 11.4 µM (inactive) in experiment [1], 3.16 µM (active) in experiment [3], > 9.22 µM (inactive) in [6] and > 46 µM (inactive) in experiment [7]. The values for the activity change, negative = inhibition in [2], in experiment [4] and in [10] were -9.27% (inactive), -1.33% (inactive) and -1.42% (inactive), respectively. Besides, the activity, negative = inhibition in experiment [5] is -7.68% (inactive). In addition, the outcome in [8] was inactive. Besides, the Potency entry in experiment [15], in [16], in experiment [11], in experiment [17], in experiment [18] and in experiment [12] was “inactive” throughout. Further, the max response is 1.76% in experiment [10] (setting [19]) and -1.06% in experiment [10] (setting [20]).
